Test results taken from PubChem BioAssay (Tox21).
Results filed as inconclusive are left out. Active and inactive are the calls of the source. The call rests on the fitted dose curve; in most records, active means well fitted curve in the direction sought with a large enough effect in the repeat runs; inconclusive means weak or mixed curves; inactive means no such curve, though single readings can be large; an effect the other way counts as inactive or inconclusive.

Tests used:
[1] = molecular target: Cytochrome P450 2D6 (Homo sapiens) (UniProt P10635); assay: Cytochrome P450 Family 2 Subfamily D Member 6 (CYP2D6) small molecule antagonists: luciferase reporter qHTS assay (AID 1671196); details: P450-Glo CYP2D6 enzyme assay, luciferin luminescence, 1 h; series mostly up to 115 µM; further: nearly all actives have a fitted effect of over 50% in size
Method in brief: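 Each well received CYP2D6 with its proluciferin substrate and chemical, sat 10 min, then got NADPH regeneration solution for 1 h at room temperature. Luminescence in RLU served as the activity measure.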

[2] = molecular target: Cytochrome P450 2C19 (Homo sapiens) (UniProt P33261); assay: Cytochrome P450 Family 2 Subfamily C Member 19 (CYP2C19) small molecule antagonists: luciferase reporter qHTS assay (AID 1671197); details: P450-Glo CYP2C19 enzyme, luciferin luminescence, 1 h; series mostly up to 115 µM; further: nearly all actives have a fitted effect of over 65% in size
Method in brief: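 CYP2C19 P450-Glo, 1536-well qHTS. Cpd + enzyme/proluciferin substrate 10 min RT; + NADPH regen, 37C 1 h; stop with luciferin detection reagent, 20 min RT, luminescence (RLU). Pos ctrl ketoconazole.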

[3] = molecular target: Cytochrome P450 2C9 (Homo sapiens) (UniProt P11712); assay: Cytochrome P450 Family 2 Subfamily C Member 9 (CYP2C9) small molecule antagonists: luciferase reporter qHTS assay (AID 1671198); details: P450-Glo CYP2C9 enzyme assay, luciferin luminescence; series mostly up to 53 µM; further: nearly all actives have a fitted effect of over 50% in size
Method in brief: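 P450-Glo proluciferin substrate with CYP2C9 enzyme; 10 min RT preincubation, then NADPH regeneration 1 h at 37C; luciferin detection reagent 20 min RT, luminescence in relative luminescence units.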

[4] = molecular target: Cytochrome P450 1A2 (Homo sapiens) (UniProt P05177); assay: Cytochrome P450 Family 1 Subfamily A Member 2 (CYP1A2) small molecule antagonists: luciferase reporter qHTS assay (AID 1671199); details: P450-Glo CYP1A2 enzyme, luciferin luminescence, 1 h; series mostly up to 53 µM; further: nearly all actives have a fitted effect of over 50% in size
Method in brief: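 Enzymatic CYP1A2 assay, human, luminescent: 10 min compound–enzyme–substrate preincubation, 1 h NADPH-dependent turnover, 20 min detection step, room temperature throughout. Reduced light indicates lower CYP1A2 activity.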

[5] = molecular target: Voltage-gated inwardly rectifying potassium channel KCNH2 (Homo sapiens) (UniProt Q12809); assay: Human Ether-a-go-go-Related Gene (hERG) channel small molecule antagonists: fluorescence cell-based qHTS assay (AID 1671200); details: hERG-U2OS cells, FluxOR thallium flux fluorescence; series mostly up to 76.8 µM; further: nearly all actives have a fitted effect of over 50% in size;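 on activity change, negative = inhibition: hERG-expressing U2OS cells given a thallium stimulus after FluxOR II dye loading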
Method in brief: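 Kinetic two-minute fluorescence traces, sampled at 1 s, were collected following thallium stimulus of U2OS cells (1000 per well) that had been cultured overnight at 37 C and loaded with FluxOR II.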

[6] = molecular target: Cytochrome P450 3A4 (Homo sapiens) (UniProt P08684); assay: Cytochrome P450 Family 3 Subfamily A Member 4 (CYP3A4) small molecule antagonists: luciferase reporter qHTS assay (AID 1671201); details: P450-Glo CYP3A4 enzyme, luciferin luminescence, 1 h; series mostly up to 115 µM; further: nearly all actives have a fitted effect of over 50% in size
Method in brief: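 Proluciferin-to-luciferin conversion by CYP3A4, NADPH-regenerated, 1 h RT; luminescence read as RLU. Ketoconazole as control.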
On the % scale 0 is the no-effect control and ±100 the full control effect; potency means the concentration at half of the fitted maximal effect.

Cytochrome P450 2C9 (Homo sapiens), sequence (P11712 whole entry, looked up): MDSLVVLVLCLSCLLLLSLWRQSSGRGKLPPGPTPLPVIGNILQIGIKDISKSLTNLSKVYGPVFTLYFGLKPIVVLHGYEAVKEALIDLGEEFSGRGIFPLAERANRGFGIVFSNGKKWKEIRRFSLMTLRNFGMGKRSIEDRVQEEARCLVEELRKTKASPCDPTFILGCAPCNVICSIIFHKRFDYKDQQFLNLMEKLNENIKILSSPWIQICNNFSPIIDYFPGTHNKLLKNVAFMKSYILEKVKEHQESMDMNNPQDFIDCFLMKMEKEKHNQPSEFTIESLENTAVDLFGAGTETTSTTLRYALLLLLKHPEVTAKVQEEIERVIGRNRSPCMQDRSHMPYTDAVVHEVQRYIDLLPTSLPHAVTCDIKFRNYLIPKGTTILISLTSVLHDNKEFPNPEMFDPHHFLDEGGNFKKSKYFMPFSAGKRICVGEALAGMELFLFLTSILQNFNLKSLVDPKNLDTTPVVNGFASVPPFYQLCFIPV
Voltage-gated inwardly rectifying potassium channel KCNH2 (Homo sapiens), sequence (Q12809 whole entry, looked up): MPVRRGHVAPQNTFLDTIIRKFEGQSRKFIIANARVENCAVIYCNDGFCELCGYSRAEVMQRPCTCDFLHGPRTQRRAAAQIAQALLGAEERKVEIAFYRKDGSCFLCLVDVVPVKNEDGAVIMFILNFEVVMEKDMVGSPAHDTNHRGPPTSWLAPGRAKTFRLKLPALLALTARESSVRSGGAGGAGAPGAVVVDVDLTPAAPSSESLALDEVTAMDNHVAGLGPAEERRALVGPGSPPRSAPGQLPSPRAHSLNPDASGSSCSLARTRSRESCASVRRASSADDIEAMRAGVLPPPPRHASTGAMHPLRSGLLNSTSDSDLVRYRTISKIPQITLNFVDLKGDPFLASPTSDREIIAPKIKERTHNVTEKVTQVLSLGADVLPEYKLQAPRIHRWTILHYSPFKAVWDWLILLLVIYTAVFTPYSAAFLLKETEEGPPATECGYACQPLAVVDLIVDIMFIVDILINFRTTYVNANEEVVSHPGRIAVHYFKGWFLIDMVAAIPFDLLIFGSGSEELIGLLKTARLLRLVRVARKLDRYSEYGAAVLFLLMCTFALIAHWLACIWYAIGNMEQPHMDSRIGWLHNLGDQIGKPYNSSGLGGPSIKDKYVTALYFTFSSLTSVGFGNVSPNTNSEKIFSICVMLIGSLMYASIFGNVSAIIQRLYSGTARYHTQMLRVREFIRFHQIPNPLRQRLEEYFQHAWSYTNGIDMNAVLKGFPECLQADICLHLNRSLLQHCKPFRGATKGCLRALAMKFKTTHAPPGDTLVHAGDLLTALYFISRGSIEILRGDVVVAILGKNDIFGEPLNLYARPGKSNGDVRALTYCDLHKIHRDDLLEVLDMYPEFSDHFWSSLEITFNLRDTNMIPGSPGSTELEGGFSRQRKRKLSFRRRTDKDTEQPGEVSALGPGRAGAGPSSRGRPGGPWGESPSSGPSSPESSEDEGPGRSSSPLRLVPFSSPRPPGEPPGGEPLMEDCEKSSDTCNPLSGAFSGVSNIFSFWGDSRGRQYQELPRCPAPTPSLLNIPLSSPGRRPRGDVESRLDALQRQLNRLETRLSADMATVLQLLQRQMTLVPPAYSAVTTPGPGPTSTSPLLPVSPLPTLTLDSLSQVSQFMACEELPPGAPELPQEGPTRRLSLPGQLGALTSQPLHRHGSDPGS
Cytochrome P450 3A4 (Homo sapiens), sequence (P08684 whole entry, looked up): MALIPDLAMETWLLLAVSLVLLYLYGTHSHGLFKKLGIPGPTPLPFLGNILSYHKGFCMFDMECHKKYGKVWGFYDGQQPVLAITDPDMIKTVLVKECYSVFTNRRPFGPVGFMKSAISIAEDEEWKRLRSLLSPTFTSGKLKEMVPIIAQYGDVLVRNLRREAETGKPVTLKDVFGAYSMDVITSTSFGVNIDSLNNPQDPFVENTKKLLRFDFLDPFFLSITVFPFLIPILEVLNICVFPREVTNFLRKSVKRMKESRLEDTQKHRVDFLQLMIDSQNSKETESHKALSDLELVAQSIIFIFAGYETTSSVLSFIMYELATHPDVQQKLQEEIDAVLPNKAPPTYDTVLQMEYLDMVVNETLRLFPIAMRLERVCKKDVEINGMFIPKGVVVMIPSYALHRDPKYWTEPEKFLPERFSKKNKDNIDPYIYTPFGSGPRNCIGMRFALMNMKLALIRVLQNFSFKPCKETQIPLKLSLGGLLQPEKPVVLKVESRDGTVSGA
Cytochrome P450 2C19 (Homo sapiens), sequence (P33261 whole entry, looked up): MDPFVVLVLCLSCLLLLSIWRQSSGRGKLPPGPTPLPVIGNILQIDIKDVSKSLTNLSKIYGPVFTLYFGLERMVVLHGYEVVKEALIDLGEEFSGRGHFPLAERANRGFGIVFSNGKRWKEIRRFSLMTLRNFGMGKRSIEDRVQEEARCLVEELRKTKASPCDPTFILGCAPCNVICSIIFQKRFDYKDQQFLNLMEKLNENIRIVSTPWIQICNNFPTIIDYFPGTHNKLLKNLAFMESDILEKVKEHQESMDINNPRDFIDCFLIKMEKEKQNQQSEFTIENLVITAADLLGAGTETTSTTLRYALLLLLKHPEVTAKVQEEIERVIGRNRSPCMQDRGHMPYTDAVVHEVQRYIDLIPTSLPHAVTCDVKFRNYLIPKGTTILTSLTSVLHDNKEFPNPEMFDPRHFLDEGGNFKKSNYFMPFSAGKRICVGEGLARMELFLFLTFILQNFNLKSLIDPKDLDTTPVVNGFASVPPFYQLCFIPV
Cytochrome P450 1A2 (Homo sapiens), sequence (P05177 whole entry, looked up): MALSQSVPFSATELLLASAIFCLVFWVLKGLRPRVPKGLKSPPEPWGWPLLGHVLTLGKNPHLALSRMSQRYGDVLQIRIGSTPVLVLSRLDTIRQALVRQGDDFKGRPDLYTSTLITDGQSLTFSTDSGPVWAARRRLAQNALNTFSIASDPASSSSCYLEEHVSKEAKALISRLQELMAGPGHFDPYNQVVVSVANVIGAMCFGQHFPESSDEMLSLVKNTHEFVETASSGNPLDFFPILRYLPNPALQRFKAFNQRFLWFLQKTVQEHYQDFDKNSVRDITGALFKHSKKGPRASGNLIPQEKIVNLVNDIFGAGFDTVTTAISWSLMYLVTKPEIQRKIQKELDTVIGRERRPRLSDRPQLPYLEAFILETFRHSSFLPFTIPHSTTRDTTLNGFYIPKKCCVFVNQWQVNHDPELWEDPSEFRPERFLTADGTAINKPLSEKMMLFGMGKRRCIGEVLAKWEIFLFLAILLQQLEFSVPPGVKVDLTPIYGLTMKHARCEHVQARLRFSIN
Cytochrome P450 2D6 (Homo sapiens), sequence (P10635 whole entry, looked up): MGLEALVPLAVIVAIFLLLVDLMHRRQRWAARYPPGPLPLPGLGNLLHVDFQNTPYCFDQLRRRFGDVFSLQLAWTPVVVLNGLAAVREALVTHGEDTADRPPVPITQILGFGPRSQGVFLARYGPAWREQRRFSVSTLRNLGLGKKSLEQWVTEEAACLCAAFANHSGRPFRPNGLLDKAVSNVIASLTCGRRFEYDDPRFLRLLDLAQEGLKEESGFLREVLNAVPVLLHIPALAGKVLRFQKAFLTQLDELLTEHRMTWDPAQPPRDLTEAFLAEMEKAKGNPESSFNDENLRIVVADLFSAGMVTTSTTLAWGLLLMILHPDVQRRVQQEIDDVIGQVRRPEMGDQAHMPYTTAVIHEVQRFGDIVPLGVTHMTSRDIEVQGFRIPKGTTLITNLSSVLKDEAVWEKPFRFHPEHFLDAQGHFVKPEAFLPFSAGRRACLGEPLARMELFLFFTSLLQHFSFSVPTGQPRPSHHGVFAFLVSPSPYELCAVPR

OCCN(CCO)CCN(CCO)CCO
inactive: Potency [1] | Potency [2] | Potency [3] | Potency [4] | Potency [5] | Potency [6]

Cc1nc(-c2ccccn2)ncc1C(=O)Nn1cc(C)c2cc(F)ccc21
inactive: Potency [5]
active: Potency [1] 44.8 µM | Potency [2] 56.4 µM | Potency [3] 1.59 µM | Potency [4] 31.7 µM | Potency [6] 7.96 µM

Cc1c(-c2ccccc2)oc2c(C(=O)OCCN3CCCCC3)cccc2c1=O
inactive: Potency [2]
active: Potency [1] 5.49 µM

CCCCNC(=S)NCCCC
active: Potency [1] 1.42 µM | Potency [2] 79.6 µM | Potency [3] 71 µM | Potency [4] 44.8 µM | Potency [6] 31.7 µM
inactive: Potency [5]

CN1[C@@H]2CC[C@H]1CC(OC(=O)c1c[nH]c3ccccc13)C2 (stereo not given in full)
inactive: Potency [2] | Potency [3] | Potency [4] | Potency [6]
active: Potency [1] 15.5 µM | Potency [5] 19 µM

Cc1cc2c(s1)Nc1ccccc1N=C2N1CCN(C)CC1
inactive: Potency [1] | Potency [2] | Potency [3] | Potency [4] | Potency [5] | Potency [6]

C=Cc1ccccc1
inactive: Potency [1] | Potency [2] | Potency [3] | Potency [4] | Potency [5] | Potency [6]

CCN1CC(CCN2CCOCC2)C(c2ccccc2)(c2ccccc2)C1=O (stereo not given)
active: Potency [1] 1.23 µM
inactive: Potency [2] | Potency [3] | Potency [4] | Potency [5]

C[C@@H]1CN(c2c(F)c(N)c3c(=O)c(C(=O)O)cn(C4CC4)c3c2F)C[C@H](C)N1
inactive: activity change, negative = inhibition [1] -4.41% [at 23.6 µM] | activity change, negative = inhibition [2] 45.2% [at 23.6 µM] | Potency [3] | Potency [4] | activity change, negative = inhibition [5] -2.21% [at 15.8 µM] | activity change, negative = inhibition [6] -3.59% [at 23.6 µM]

CC1=CC(=O)CC(C)(C)C1=O
inactive: Potency [1] | Potency [2] | Potency [3] | Potency [4] | Potency [5] | Potency [6]

CCOC(=O)c1ccccc1O
inactive: Potency [1] | Potency [2] | Potency [3] | Potency [4] | Potency [5] | Potency [6]

CCCCCCCOC(=O)CCC
inactive: Potency [3] | Potency [5] | Potency [6]
active: Potency [1] 20 µM | Potency [2] 79.6 µM

CC(=O)N(CC(O)CN(C(C)=O)c1c(I)c(C(=O)NCC(O)CO)c(I)c(C(=O)NCC(O)CO)c1I)c1c(I)c(C(=O)NCC(O)CO)c(I)c(C(=O)NCC(O)CO)c1I (stereo not given)
inactive: Potency [1] | Potency [2] | Potency [3] | Potency [5] | Potency [6]

CCCc1c2oc(C(=O)O)cc(=O)c2cc2c(=O)cc(C(=O)O)n(CC)c12
inactive: Potency [1] | Potency [2] | Potency [3] | Potency [4] | Potency [5] | Potency [6]

Cc1ccc([N+](=O)[O-])cc1Cl
inactive: Potency [1] | Potency [2] | Potency [3] | Potency [4] | Potency [5] | Potency [6]

CN1CCN(C2=Nc3cc(F)ccc3Cc3ccccc32)CC1
inactive: Potency [2] | Potency [3] | Potency [5]
active: Potency [1] 4.9 µM

CCC(=O)c1ccc2c(c1)N(CCCN(C)C)c1ccccc1S2
active: Potency [1] 1.1 µM | Potency [2] 11 µM | Potency [5] 9.52 µM
inactive: Potency [3] | Potency [6]

OCCN1CCN(CCO)CC1
inactive: Potency [1] | Potency [2] | Potency [3] | Potency [4] | Potency [5] | Potency [6]

CC(C)CC(=O)OCc1ccccc1
inactive: Potency [1] | Potency [2] | Potency [3] | Potency [4] | Potency [5] | Potency [6]

COC(=O)/C=C(/C)N
inactive: Potency [1] | Potency [2] | Potency [3] | Potency [5] | Potency [6]

CC(=O)OC1C2(C)CCC(C2)C1(C)C (stereo not given)
inactive: Potency [1] | Potency [2] | Potency [3] | Potency [5] | Potency [6]

O=c1oc2c(O)c(O)cc3c(=O)oc4c(O)c(O)cc1c4c23
inactive: activity change, negative = inhibition [1] -16.4% [at 23.6 µM] | activity change, negative = inhibition [2] 0.227% [at 23.6 µM] | Potency [3] | activity change, negative = inhibition [5] 6.87% [at 15.8 µM] | activity change, negative = inhibition [6] 6.71% [at 23.6 µM]

CCN(O)CC
inactive: Potency [1] | Potency [2] | Potency [3] | Potency [5] | Potency [6]

CC(C)C1=CC2=CC[C@@H]3[C@](C)(CCC[C@@]3(C)C(=O)O)[C@H]2CC1
active: Potency [2] 35.6 µM | Potency [3] 28.3 µM | Potency [6] 35.6 µM
inactive: Potency [1] | Potency [5]

CCc1cc(Cl)c(OC)c(C(=O)NC[C@@H]2CCCN2CC)c1O
inactive: Potency [2] | Potency [3] | Potency [6]
active: Potency [1] 0.617 µM | Potency [5] 6.74 µM

CC(C)OC(C)C
inactive: Potency [1] | Potency [2] | Potency [3] | Potency [5] | Potency [6]

Cn1cnc2c(F)c(Nc3ccc(Br)cc3Cl)c(C(=O)NOCCO)cc21
active: Potency [2] 8.71 µM | Potency [3] 13.8 µM
inactive: Potency [1] | Potency [5]

CC(C)(C)c1ccc(OC(=O)c2ccccc2O)cc1
active: Potency [3] 31.7 µM | Potency [4] 39.9 µM
inactive: Potency [1] | Potency [2] | Potency [5] | Potency [6]

O=C(O)[C@@H](O)[C@H](O)[C@H](O)[C@@H](O)C(=O)O
inactive: Potency [1] | Potency [2] | Potency [3] | Potency [5] | Potency [6]

COC(=O)C(C)O (stereo not given)
inactive: Potency [1] | Potency [2] | Potency [3] | Potency [5] | Potency [6]

OC[C@H]1O[C@@H](O[C@H]2[C@H](O)[C@@H](O)[C@H](O)O[C@@H]2CO)[C@H](O)[C@@H](O)[C@H]1O
inactive: Potency [1] | Potency [2] | Potency [3] | Potency [4] | Potency [5] | Potency [6]

Cc1onc(-c2ccccc2)c1C(=O)Cl
inactive: Potency [1] | Potency [2] | Potency [3] | Potency [5] | Potency [6]
